Laboratory results: PubChem BioAssay (NCATS)
Records with an inconclusive call do not appear. The source made the active and inactive calls. Calls come from the whole dose curve; as a rule, active = well fitted curve in the direction sought with a large enough effect; inconclusive = small, poorly fitted or top-dose-only effect, or another doubt; inactive = no such curve, though single readings can be large; an effect the other way counts as inactive or inconclusive. *1 amine or outer side, *2 acyl side, *3 side chain or, on linkers, in order; H or OH if unused. Where a SMILES comes first, the peptide text is derived from it. [ ]: non-standard residue; d: D form. X5 = CC(CC(O[*:1])C(=O)[*:2])C(=O)O; NMeV = CN[CH](C(=O)O)C(C)C; NMeA = CN[CH](C)C(=O)O; βAla = NCCC(=O)O

How the values were obtained:
[1] = system: Zika virus NS2B-NS3 protease (linked construct); assay: Primary screen NINDS Rhodamine qHTS for Zika virus inhibitors (AID 1347160); note: nearly all actives have a fitted effect of over 55% in size
How it was run: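 Enzyme (25 nM, linked NS2B-NS3) was preincubated 15 min with compound in 10 mM Tris-HCl pH 8.0, 0.01% Tween 20. Rhodamine110 substrate (1.5 microM) was then added and fluorescence read at start and after 15 min.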

[2] = target: Calcium and integrin-binding protein 1 (Homo sapiens) (UniProt Q99828); assay: Primary qHTS for Identification of Calcium Integrin Binding Protein 1 (CIB1) Competitor (AID 1508620);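 note: GST tagged CIB1 binding a fluorescein labelled alphaIIb integrin peptide tracer; top concentration of the series differs between compounds; % is set by controls: 0 for no effect and ±100 for the full control effect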
Chain of Calcium and integrin-binding protein 1 (Homo sapiens) (Q99828 whole entry, looked up): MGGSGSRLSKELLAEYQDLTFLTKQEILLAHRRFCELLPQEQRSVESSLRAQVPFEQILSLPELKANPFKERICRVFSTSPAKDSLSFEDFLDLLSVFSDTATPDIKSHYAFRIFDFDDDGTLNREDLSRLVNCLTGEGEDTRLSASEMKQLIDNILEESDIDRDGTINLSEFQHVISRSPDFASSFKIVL
How it was run: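 CIB1-GST (1 uM final) and compound incubated 15 min at room temperature before adding FITC-alphaIIb peptide tracer (100 nM final). Competition for binding read by fluorescence polarization (ex 480, em 540) after another 15 min at room temperature.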

[3] = target: Glutathione peroxidase 1 (Homo sapiens) (UniProt P07203); assay: Primary qHTS Assay for Inhibitors of Recombinant Selenoprotein Glutathione Peroxidase 1 (GPX1) (AID 1845191); note: nearly all actives have a fitted effect of over 65% in size
Chain of Glutathione peroxidase 1 (Homo sapiens) (P07203 whole entry, looked up): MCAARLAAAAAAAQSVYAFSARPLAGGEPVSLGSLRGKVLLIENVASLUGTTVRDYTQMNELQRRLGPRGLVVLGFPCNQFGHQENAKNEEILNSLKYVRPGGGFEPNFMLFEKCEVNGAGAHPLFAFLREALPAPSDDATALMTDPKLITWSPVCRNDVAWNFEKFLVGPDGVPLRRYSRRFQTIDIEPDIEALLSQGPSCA
How it was run: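 NADPH consumption tracked by fluorescence at 340/450 nm between t=0 and t=15 min, room temperature. Final mix: 10 nM GPX1, 100 nM glutathione reductase, 1 mM GSH, 0.5 mM NADPH, 0.5 mM cumene hydroperoxide, 0.01% BSA; 30 min compound–enzyme preincubation.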

[4] = target: Phospholipid hydroperoxide glutathione peroxidase GPX4 (Homo sapiens) (UniProt P36969); assay: Primary qHTS Assay for Inhibitors of Recombinant Selenoprotein Glutathione Peroxidase 4 (GPX4) (AID 1845192); note: nearly all actives have a fitted effect of over 65% in size; note: potency is the fitted concentration of half-maximal effect
Chain of Phospholipid hydroperoxide glutathione peroxidase GPX4 (Homo sapiens) (P36969 whole entry, looked up): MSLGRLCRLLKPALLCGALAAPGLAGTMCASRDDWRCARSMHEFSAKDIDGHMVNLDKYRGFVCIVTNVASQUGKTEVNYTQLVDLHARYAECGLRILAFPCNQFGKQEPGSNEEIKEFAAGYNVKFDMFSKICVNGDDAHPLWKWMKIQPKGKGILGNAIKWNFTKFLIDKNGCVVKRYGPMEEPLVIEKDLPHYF
How it was run: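 NADPH consumption followed by fluorescence at 340/450 nm, t=0 and after 15 min at room temperature. Reaction started with cumene hydroperoxide (0.5 mM final) after 30 min compound–GPX4 preincubation; final 200 nM GPX4, 100 nM GR, 1 mM GSH, 0.5 mM NADPH.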

[5] = target: Luciferin 4-monooxygenase (Photinus pyralis) (UniProt P08659); assay: Primary firefly luciferase (FLuc) qHTS assay for identification of artifact compounds. (AID 1845220); conditions: outcome: dose series up to 54.1 µM unless noted; note: nearly all actives have a fitted effect of over 60% in size
How it was run: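 Compounds sat 15 min at room temperature with 10 uM luciferin and 10 uM ATP (pH 7.6 Tris acetate). Firefly luciferase (10 nM final) was then added, and luminescence was read 5 min later. Data normalized to no-enzyme and DMSO controls were Hill-fitted.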

[6] = Primary fluorescence-based thiol-reactive (MSTI) qHTS assay for identification of artifact compounds. (AID 1845221);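 note: thiol-reactive compounds lower the probe fluorescence signal; nearly all actives have a fitted effect of over 65% in size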
How it was run: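 MSTI probe at 4 uM final in 2% DMSO/PBS pH 7.4; compounds, 1 h at room temperature in dark. Fluorescence Ex/Em 525/598 nm, normalised to Acetyl-MSTI and MSTI, fitted to 4-parameter Hill.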

[7] = system: Nanoluciferase (engineered Oplophorus gracilirostris luciferase); assay: Primary Nanoluciferase (NLuc) qHTS assay for identification of artifact compounds. (AID 1845222);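 note: 0% = DMSO and -100% = no enzyme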
How it was run: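 Luminescence from secreted NLuc (filtered, 1:55-diluted S16 cell medium) read 5 min after Nano-Glo substrate; compounds preincubated 15 min, RT. Hill fits of inhibition normalized to DMSO and no-enzyme.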

[8] = Primary redox qHTS assay for identification of artifact compounds. (AID 1845223);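 note: 0% = DMSO and 100% = reference compound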
How it was run: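 Redox-cycling detection via DTT (250 uM final) oxidation coupled to Amplex Red (25 uM)/HRP (250 mU/mL) in HBSS. 15 min preincubation plus 30 min after DTT, room temperature. Ex/Em 525/598 nm; 4-parameter Hill fit against DMSO and 10 uM DA3003.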

[9] = system: CRL-7250; assay: Cytotoxic Profiling of Annotated Libraries Using Quantitative High-Throughput Screening (AID 1296008); conditions: Five cell lines viability, CellTiter-Glo ATP luminescence, 48-72 h; max response: active compounds read low; note: nearly all actives have a fitted effect of over 60% in size; note: potency is the fitted concentration of half-maximal effect; for max response: % is set by controls: 0 for no effect and ±100 for the full control effect
How it was run: (§1)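 Cytotoxicity was measured as CellTiter-Glo ATP luminescence, read after 10 min at room temperature. Compound treatment of the cells lasted 48 or 72 hr at 37 degrees Celsius in a qHTS format.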

[10] = system: NIH3T3; assay: as above; conditions: Five cell lines viability, CellTiter-Glo ATP luminescence, 48-72 h; max response: active compounds read low
How it was run: as §1

[11] = system: C33A; assay: Primary qHTS to identify gynecologic anti-cancer compounds using libraries of approved drugs and bioactive compounds (AID 1345084); conditions: Gynecologic cancer cell panel viability, ATPlite luminescence, 48 h; series mostly up to 57.5 µM; note: nearly all actives have a fitted effect of over 55% in size; note: potency is the fitted concentration of half-maximal effect
How it was run: (§2)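 Cells, 1,000 per well, plated 16 h, then exposed 48 h at 37 C to compounds. Viability by ATPlite luminescence after 15 min at room temperature.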

[12] = system: CAOV3; assay: as above; conditions: Gynecologic cancer cell panel viability, ATPlite luminescence, 48 h; series mostly up to 57.5 µM
How it was run: as §2

[13] = system: CASKI; assay: as above; conditions: Gynecologic cancer cell panel viability, ATPlite luminescence, 48 h; series mostly up to 57.5 µM
How it was run: as §2

[14] = system: Es-2; assay: as above; conditions: Gynecologic cancer cell panel viability, ATPlite luminescence, 48 h; series mostly up to 57.5 µM
How it was run: as §2

[15] = system: Hek293T; assay: as above; conditions: Gynecologic cancer cell panel viability, ATPlite luminescence, 48 h, control line for the selectivity index; series mostly up to 57.5 µM
How it was run: as §2

[16] = system: JEG-3; assay: as above; conditions: Gynecologic cancer cell panel viability, ATPlite luminescence, 48 h; series mostly up to 57.5 µM
How it was run: as §2

[17] = system: OV90; assay: as above; conditions: Gynecologic cancer cell panel viability, ATPlite luminescence, 48 h; series mostly up to 57.5 µM
How it was run: as §2

[18] = system: PA-1; assay: as above; conditions: Gynecologic cancer cell panel viability, ATPlite luminescence, 48 h; series mostly up to 57.5 µM
How it was run: as §2

[19] = system: Tov-21-G; assay: as above; conditions: Gynecologic cancer cell panel viability, ATPlite luminescence, 48 h; series mostly up to 57.5 µM
How it was run: as §2

[20] = system: Tov112D; assay: as above; conditions: Gynecologic cancer cell panel viability, ATPlite luminescence, 48 h; series mostly up to 57.5 µM
How it was run: as §2

CCC(C)C1NC(=O)C2CCCN2C(=O)C(CC(C)C(=O)O)OC(=O)CCNC(=O)C(C)N(C)C(=O)C(C(C)C)N(C)C1=O (stereo unspecified) (cyclo([X5]PI[NMeV][NMeA][βAla]); configuration not given here)
inactive: Potency [1] | Potency [2] | Potency [3] | Potency [4] | outcome [5] | Potency [6] | Potency [7] | Potency [8] | max response [9] -24.2% | max response [10] 3.88% | Potency [11] | Potency [12] | Potency [13] | Potency [14] | Potency [15] | Potency [16] | Potency [17] | Potency [18] | Potency [19] | Potency [20]

COc1ccc2[nH]c(-c3ccccc3)c(CCN(C)C)c2c1
active: Potency [4] 16.1 µM
inactive: Potency [1] | Potency [2] | Potency [3] | outcome [5] | Potency [7] | Potency [8] | outcome [9] | max response [10] -23.1% | Potency [11] | Potency [12] | Potency [13] | Potency [14] | Potency [15] | Potency [16] | Potency [17] | Potency [18] | Potency [19] | Potency [20]

COC1(C[S@@](=O)c2ccccc2)CCN(CCc2c[nH]c3ccc(F)cc23)CC1
inactive: Potency [1] | Potency [2] | Potency [3] | Potency [4] | outcome [5] | Potency [6] | Potency [7] | Potency [8] | max response [9] 3.05% | max response [10] 1.71% | Potency [11] | Potency [12] | Potency [13] | Potency [14] | Potency [15] | Potency [16] | Potency [17] | Potency [18] | Potency [19] | Potency [20]

NCCCCCNC1(c2ccccc2)CCCCC1
inactive: Potency [1] | Potency [2] | Potency [3] | Potency [4] | outcome [5] | Potency [6] | Potency [7] | Potency [8] | max response [9] -4.91% | max response [10] -1.15% | Potency [11] | Potency [12] | Potency [13] | Potency [14] | Potency [15] | Potency [16] | Potency [17] | Potency [18] | Potency [19] | Potency [20]

CC(O)(c1ccccc1)C(Cc1ccc(Cl)cc1)n1cncn1 (stereo unspecified)
inactive: Potency [1] | Potency [2] | Potency [3] | Potency [4] | outcome [5] | Potency [6] | Potency [7] | Potency [8] | max response [9] 0.336% | max response [10] 1.55% | Potency [11] | Potency [12] | Potency [13] | Potency [14] | Potency [15] | Potency [16] | Potency [17] | Potency [18] | Potency [19] | Potency [20]

CCCN(CCC)CCc1ccc(OC)c(OCCc2ccccc2)c1
inactive: Potency [1] | Potency [2] | Potency [3] | Potency [4] | outcome [5] | Potency [6] | Potency [7] | Potency [8] | max response [9] 3.48% | max response [10] 1.81% | Potency [11] | Potency [12] | Potency [13] | Potency [14] | Potency [15] | Potency [16] | Potency [18] | Potency [19] | Potency [20]

O=C(C[C@@H]1NCCC[C@H]1O)Cn1cnc2ccccc2c1=O
inactive: Potency [1] | Potency [2] | Potency [3] | Potency [4] | outcome [5] | Potency [6] | Potency [7] | Potency [8]
active: Potency [9] 231 nM | Potency [10] 366 nM | Potency [11] 631 nM | Potency [13] 1.78 µM | Potency [14] 1.41 µM | Potency [15] 447 nM | Potency [17] 11.2 µM | Potency [18] 282 nM | Potency [19] 794 nM | Potency [20] 631 nM

C[C@H]1CN(CC[C@H](O)C2CCCCC2)CC[C@@]1(C)c1cccc(O)c1
inactive: Potency [1] | Potency [2] | Potency [3] | outcome [5] | Potency [6] | Potency [7] | Potency [8] | max response [9] 4.91% | max response [10] -4.6% | Potency [11] | Potency [12] | Potency [13] | Potency [14] | Potency [15] | Potency [16] | Potency [17] | Potency [18] | Potency [19] | Potency [20]

CCC1CN2CCc3cc(OC)c(OC)cc3C2CC1CC1=NCCc2cc(O)c(OC)cc21 (stereo unspecified)
inactive: Potency [1] | Potency [2] | Potency [3] | Potency [4] | outcome [5] | Potency [7] | max response [9] -0.358% | Potency [11] | Potency [12] | Potency [13] | Potency [14] | Potency [15] | Potency [16] | Potency [17] | Potency [18] | Potency [19] | Potency [20]

O=C(NCCN1CCC2(CC1)C(=O)NCN2c1cccc(F)c1)c1ccc(F)c(F)c1
inactive: Potency [1] | Potency [2] | Potency [3] | outcome [5] | Potency [6] | Potency [7] | Potency [8] | outcome [9] | max response [10] -17.5% | Potency [11] | Potency [12] | Potency [13] | Potency [14] | Potency [15] | Potency [16] | Potency [17] | Potency [18] | Potency [19] | Potency [20]
